Results filed as inconclusive are left out. The source made the active and inactive calls. The call rests on the fitted dose curve; in most records, active means well fitted curve in the direction sought with a large enough effect in the repeat runs; inconclusive means weak or mixed curves; inactive means no such curve, though single readings can be large; an effect the other way counts as inactive or inconclusive.
Further: nearly all actives have a fitted effect of over 55% in size.
Potency means the concentration at half of the fitted maximal effect.

Chain of Cytochrome P450 2D6 (Homo sapiens) (P10635 whole entry, looked up): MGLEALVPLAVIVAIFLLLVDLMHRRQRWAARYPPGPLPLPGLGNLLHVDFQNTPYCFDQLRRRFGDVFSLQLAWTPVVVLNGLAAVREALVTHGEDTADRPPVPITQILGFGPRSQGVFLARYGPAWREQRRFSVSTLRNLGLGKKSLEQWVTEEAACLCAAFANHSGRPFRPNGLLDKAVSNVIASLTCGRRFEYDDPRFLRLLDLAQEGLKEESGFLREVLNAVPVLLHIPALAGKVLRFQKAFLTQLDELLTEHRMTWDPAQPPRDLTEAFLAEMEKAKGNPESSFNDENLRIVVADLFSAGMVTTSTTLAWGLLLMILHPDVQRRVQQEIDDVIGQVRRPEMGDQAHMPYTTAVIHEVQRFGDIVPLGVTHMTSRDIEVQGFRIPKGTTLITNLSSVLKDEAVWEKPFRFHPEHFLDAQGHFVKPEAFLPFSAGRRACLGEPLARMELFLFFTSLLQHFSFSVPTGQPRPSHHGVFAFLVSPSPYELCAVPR
Chain of Cytochrome P450 2C9 (Homo sapiens) (P11712 whole entry, looked up): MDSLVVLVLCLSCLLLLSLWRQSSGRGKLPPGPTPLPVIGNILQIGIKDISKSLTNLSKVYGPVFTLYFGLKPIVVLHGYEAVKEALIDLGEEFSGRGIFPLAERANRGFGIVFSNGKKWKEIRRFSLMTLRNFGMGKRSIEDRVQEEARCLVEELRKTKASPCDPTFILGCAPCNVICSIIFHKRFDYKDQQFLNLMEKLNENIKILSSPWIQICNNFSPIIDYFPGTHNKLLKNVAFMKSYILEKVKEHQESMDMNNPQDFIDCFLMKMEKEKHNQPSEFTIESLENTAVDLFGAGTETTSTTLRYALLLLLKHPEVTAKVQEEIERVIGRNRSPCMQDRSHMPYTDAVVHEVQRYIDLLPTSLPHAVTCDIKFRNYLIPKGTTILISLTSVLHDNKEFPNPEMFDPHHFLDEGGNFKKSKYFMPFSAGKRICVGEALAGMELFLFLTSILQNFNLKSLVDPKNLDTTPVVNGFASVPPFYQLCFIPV

The target in one assay is Cytochrome P450 2D6 (Homo sapiens) (UniProt P10635). Kind of assay: Cytochrome P450 family 2 subfamily D member 6 (CYP2D6) small molecule antagonists: luciferase biochemical (cell-free) qHTS assay (AID 1645840). The note with it: P450-Glo CYP2D6 enzyme, luciferin luminescence, 1 h; series mostly up to 57.4 µM. Summed up:
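P450-Glo luminescent screen: recombinant CYP2D6 enzyme–proluciferin substrate mix preincubated with compound 10 min at room temperature, then NADPH regeneration added for 1 h at room temperature. Detection reagent added for 20 min; luciferin light read as relative luminescence units.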
Background: In qHTS, concentration-response curves come from the screen itself.
`CC1(C)CC(NC(=O)C(=O)Nc2ccc(Cl)cc2)CC(C)(C)N1`: the Potency result is “inactive”.

Turning to `Cn1c2ccc(NC(=O)c3ccccc3)cc2c(=O)n2nc(C(=O)O)cc12`, the Potency result was “inactive”.

With `COc1cc(Nc2nc3ccccc3nc2NS(=O)(=O)c2cccc(NC(=O)c3ccc(C)c(OC)c3)c2)cc(OC)c1`, the Potency entry is “inactive”. On to `Oc1ccccc1-c1cc(-c2ccccc2F)[nH]n1`, for which the Potency result is “inactive”. Consider `COc1ccc(-c2ccn(CC[C@](C)(C(=O)NO)S(C)(=O)=O)c(=O)c2)c(F)c1`, for which the Potency result is “inactive”.

As for `COc1ccccc1N1CCN(CCCCNC(=O)c2ccc(-c3cscn3)cc2)CC1`, the Potency is 6.01 µM (active). As for `Nc1ncnc2c1c(COc1cccc(Cl)c1)nn2C1CCOCC1`, the Potency entry was “inactive”. Consider `Cc1ccc(Cl)cc1N(CC(=O)Nc1c(F)cccc1F)S(C)(=O)=O`, for which the Potency result was “inactive”. For `NC1=NC2(c3cc(NC(=O)c4ccc(F)cn4)ccc3F)COCC2CS1` (configuration not stated), the Potency is 4.77 µM (active).

Regarding `Cc1nnc(-c2ccc3occ(-c4ccc(S(C)=O)cc4)c3c2)o1` (configuration not stated), the Potency entry was “inactive”. For `NC[C@H]1CCC[C@@H](CNC(=O)[C@@H](Cc2c[nH]c3ccccc23)NC(=O)N2CCC3(C=Cc4ccccc43)CC2)C1`, the Potency is 10.5 µM (active).

As to `COc1cccc(Cn2ncc3c4sc(S(C)=O)cc4n(C)c3c2=O)c1` (configuration not stated), the Potency is 10.7 µM (active). On the same count and under the same terms, in the case of `Cc1ccc2[nH]c(=O)c(C3=NN(C(=O)CCC(=O)O)C(c4ccc(Br)cc4)C3)c(-c3ccccc3)c2c1` (configuration not stated) it was “inactive”; in that of `Cc1ccccc1-c1cc(N2CCN(C)CC2)ncc1N(C)C(=O)C(C)(C)c1cc(C(F)(F)F)cc(C(F)(F)F)c1`, 15.1 µM (active); in that of `CN1CCc2cc(Cl)c(O)cc2[C@@H](c2cccc3c2OCC3)C1`, 0.477 µM (active). As for `CCOc1nc2c(N)ncnc2n1CC`, the Potency result was “inactive”. `CCOc1ccc(-c2nn3ncccc3c2-c2ccc(S(C)(=O)=O)cc2)cc1`: the Potency was 1.07 µM (active). `CC(C)[C@@](O)(c1ccc2cc(OC(F)F)c(OC(F)F)cc2c1)c1cn[nH]n1`: the Potency is 1.69 µM (active).

`COc1ccnc(CCc2nc3ncccc3[nH]2)c1`: the Potency result is “inactive”. For `CN[C@H](CNC(=O)N1CCC[C@@H]([C@@H](OCCNC(=O)OC)c2cccc(Cl)c2)C1)C[C@H]1CCCOC1`, the Potency was 19 µM (active). On to `CCC(=O)N1CCc2cc(OC)c(O)cc2C1`, for which the Potency is 16.9 µM (active). On to `Cc1ccc(COC(=O)N2CC[C@@H](CNc3ncccn3)[C@@H](F)C2)cc1`, for which the Potency was 16.9 µM (active). Take `Oc1ccc(CC2NCCc3cc(O)c(O)cc32)cc1` (configuration not stated): the Potency result is “inactive”. For `Cc1ccc2nc(NC(=O)CSc3nc4c(c(=O)n3-c3ccc(F)cc3)SCC4)sc2c1`, the Potency entry was “inactive”. Take `COc1cccc(OC)c1-c1cc(C(=O)N[C@@H](CC(C)C)C(=O)O)nn1-c1ccnc2cc(Cl)ccc12`: the Potency is 23.9 µM (active).

As for `CC(=O)NCC1CN(c2ccc(-c3ccc(CNCc4cn[nH]n4)cc3)c(F)c2)C(=O)O1` (configuration not stated), the Potency entry was “inactive”. Consider `Cc1ccc(-n2nc(C(C)(C)C)cc2NC(=O)Nc2cc(COc3cccnc3)[nH]n2)cc1`, for which the Potency is 15.1 µM (active). Same read-out and setting: in the case of `CCC1(O)CC2c3cc(OC)c(OC)cc3CCN2CC1CC(C)C` (configuration not stated) it was 0.849 µM (active); in that of `C[C@@H](NC(=O)c1cc(C(=O)N[C@@H](Cc2ccccc2)[C@H](O)CNC2CC2)cc(N(C)S(C)(=O)=O)c1)c1ccccc1`, 4.77 µM (active).

Turning to `CCCSc1nc(NC2CC2c2ccc(F)c(F)c2)c2nnn(C3CC(OCCO)C(O)C3O)c2n1` (configuration not stated), the Potency is 21.3 µM (active). `COc1cccc(OC)c1-c1ccc(C[C@H](NC(=O)c2c(Cl)cccc2Cl)C(=O)O)cc1`: the Potency result is “inactive”. `N[C@@H](CCNCc1ccc(Cl)cc1)C(=O)N1CCCCC1`: the Potency is 10.7 µM (active).

For `COc1cccc(CN(C(=O)CC(C)(C)C)C2CC(C(=O)N3CCNCC3)N(Cc3ccc4c(c3)OCO4)C2)c1` (configuration not stated), the Potency is 26.8 µM (active). Still for that read-out and setting: in the case of `O=C(NC1CCN(CC(F)(F)F)CC1)c1ccc(-c2cccc(F)c2)nc1` it was “inactive”. Still for that read-out and setting: the same measure for `O=C(O)c1cc(C(F)(F)F)ccc1N1CC[C@H](OCc2ccccn2)C1`: “inactive”.

A further assay has as its target Cytochrome P450 2C9 (Homo sapiens) (UniProt P11712). Kind of assay: Cytochrome P450 family 2 subfamily C member 9 (CYP2C9) small molecule antagonists: luciferase biochemical (cell-free) qHTS assay (AID 1645842). The note with it: P450-Glo CYP2C9 enzyme assay, luciferin luminescence; series mostly up to 57.4 µM. In a few lines: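 Luminescence, after 20 min with luciferin detection reagent, reflected CYP2C9 turnover during a 1 h NADPH-driven reaction at 37C. Enzyme-substrate mix contained 0.4% bovine serum albumin and was preincubated with compound 10 min at room temperature.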
For `CC1(C)CC(NC(=O)C(=O)Nc2ccc(Cl)cc2)CC(C)(C)N1`, the Potency entry is “inactive”.

For the compound `Cn1c2ccc(NC(=O)c3ccccc3)cc2c(=O)n2nc(C(=O)O)cc12`, the Potency entry is “inactive”. Same read-out and setting: the same measure for `COc1cc(Nc2nc3ccccc3nc2NS(=O)(=O)c2cccc(NC(=O)c3ccc(C)c(OC)c3)c2)cc(OC)c1`: 1.51 µM (active); for `Oc1ccccc1-c1cc(-c2ccccc2F)[nH]n1`: 13.5 µM (active); for `COc1ccc(-c2ccn(CC[C@](C)(C(=O)NO)S(C)(=O)=O)c(=O)c2)c(F)c1`: “inactive”. In the case of `Nc1ncnc2c1c(COc1cccc(Cl)c1)nn2C1CCOCC1`, the Potency was 12 µM (active).

For the compound `Cc1ccc(Cl)cc1N(CC(=O)Nc1c(F)cccc1F)S(C)(=O)=O`, the Potency is 1.2 µM (active). The same measure, in the same setting: in the case of `NC1=NC2(c3cc(NC(=O)c4ccc(F)cn4)ccc3F)COCC2CS1` (configuration not stated) it was 9.52 µM (active); in that of `Cc1nnc(-c2ccc3occ(-c4ccc(S(C)=O)cc4)c3c2)o1` (configuration not stated), 19 µM (active). Consider `NC[C@H]1CCC[C@@H](CNC(=O)[C@@H](Cc2c[nH]c3ccccc23)NC(=O)N2CCC3(C=Cc4ccccc43)CC2)C1`, for which the Potency was 1.86 µM (active).

Consider `COc1cccc(Cn2ncc3c4sc(S(C)=O)cc4n(C)c3c2=O)c1` (configuration not stated), for which the Potency was 12 µM (active). Still for that read-out and setting: the same measure for `Cc1ccc2[nH]c(=O)c(C3=NN(C(=O)CCC(=O)O)C(c4ccc(Br)cc4)C3)c(-c3ccccc3)c2c1` (configuration not stated): 26.8 µM (active). Still for that read-out and setting: in the case of `Cc1ccccc1-c1cc(N2CCN(C)CC2)ncc1N(C)C(=O)C(C)(C)c1cc(C(F)(F)F)cc(C(F)(F)F)c1` it was 16.9 µM (active); in that of `CN1CCc2cc(Cl)c(O)cc2[C@@H](c2cccc3c2OCC3)C1`, “inactive”. On to `CCOc1nc2c(N)ncnc2n1CC`, for which the Potency result is “inactive”. Regarding `CCOc1ccc(-c2nn3ncccc3c2-c2ccc(S(C)(=O)=O)cc2)cc1`, the Potency is 4.77 µM (active). For the compound `CC(C)[C@@](O)(c1ccc2cc(OC(F)F)c(OC(F)F)cc2c1)c1cn[nH]n1`, the Potency was 1.07 µM (active). Consider `COc1ccnc(CCc2nc3ncccc3[nH]2)c1`, for which the Potency result was “inactive”. Take `CN[C@H](CNC(=O)N1CCC[C@@H]([C@@H](OCCNC(=O)OC)c2cccc(Cl)c2)C1)C[C@H]1CCCOC1`: the Potency entry is “inactive”.

As for `Cc1ccc(COC(=O)N2CC[C@@H](CNc3ncccn3)[C@@H](F)C2)cc1`, the Potency was 13.5 µM (active). With `Oc1ccc(CC2NCCc3cc(O)c(O)cc32)cc1` (configuration not stated), the Potency result was “inactive”. As to `Cc1ccc2nc(NC(=O)CSc3nc4c(c(=O)n3-c3ccc(F)cc3)SCC4)sc2c1`, the Potency was 3.38 µM (active). Turning to `COc1cccc(OC)c1-c1cc(C(=O)N[C@@H](CC(C)C)C(=O)O)nn1-c1ccnc2cc(Cl)ccc12`, the Potency is 16.9 µM (active). Take `CC(=O)NCC1CN(c2ccc(-c3ccc(CNCc4cn[nH]n4)cc3)c(F)c2)C(=O)O1` (configuration not stated): the Potency was 15.1 µM (active).

Take `Cc1ccc(-n2nc(C(C)(C)C)cc2NC(=O)Nc2cc(COc3cccnc3)[nH]n2)cc1`: the Potency is 7.56 µM (active).

Consider `CCC1(O)CC2c3cc(OC)c(OC)cc3CCN2CC1CC(C)C` (configuration not stated), for which the Potency entry was “inactive”. Consider `C[C@@H](NC(=O)c1cc(C(=O)N[C@@H](Cc2ccccc2)[C@H](O)CNC2CC2)cc(N(C)S(C)(=O)=O)c1)c1ccccc1`, for which the Potency was 4.25 µM (active). For the compound `CCCSc1nc(NC2CC2c2ccc(F)c(F)c2)c2nnn(C3CC(OCCO)C(O)C3O)c2n1` (configuration not stated), the Potency was 3.79 µM (active). Still for that read-out and setting: the same measure for `COc1cccc(OC)c1-c1ccc(C[C@H](NC(=O)c2c(Cl)cccc2Cl)C(=O)O)cc1`: 13.5 µM (active); for `N[C@@H](CCNCc1ccc(Cl)cc1)C(=O)N1CCCCC1`: “inactive”; for `O=C(NC1CCN(CC(F)(F)F)CC1)c1ccc(-c2cccc(F)c2)nc1`: “inactive”. Consider `O=C(O)c1cc(C(F)(F)F)ccc1N1CC[C@H](OCc2ccccn2)C1`, for which the Potency is 19 µM (active).

Values taken from PubChem BioAssay (NCATS).
